# Measurements as given in the supplement of paper PMC8728848.
# About 410 targets per protein were measured; listed, in parts, are those with the strongest signals and a random draw of the rest.
# B1: Neuropilin-2 (Homo sapiens), O60462 (protein)
# chain: MDMFPLTWVFLALYFSRHQVRGQPDPPCGGRLNSKDAGYITSPGYPQDYPSHQNCEWIVYAPEPNQKIVLNFNPHFEIEKHDCKYDFIEIRDGDSESADLLGKHCGNIAPPTIISSGSMLYIKFTSDYARQGAGFSLRYEIFKTGSEDCSKNFTSPNGTIESPGFPEKYPHNLDCTFTILAKPKMEIILQFLIFDLEHDPLQVGEGDCKYDWLDIWDGIPHVGPLIGKYCGTKTPSELRSSTGILSLTFHTDMAVAKDGFSARYYLVHQEPLENFQCNVPLGMESGRIANEQISASSTYSDGRWTPQQSRLHGDDNGWTPNLDSNKEYLQVDLRFLTMLTAIATQGAISRETQNGYYVKSYKLEVSTNGEDWMVYRHGKNHKVFQANNDATEVVLNKLHAPLLTRFVRIRPQTWHSGIALRLELFGCRVTDAPCSNMLGMLSGLIADSQISASSTQEYLWSPSAARLVSSRSGWFPRIPQAQPGEEWLQVDLGTPKTVKGVIIQGARGGDSITAVEARAFVRKFKVSYSLNGKDWEYIQDPRTQQPKLFEGNMHYDTPDIRRFDPIPAQYVRVYPERWSPAGIGMRLEVLGCDWTDSKPTVETLGPTVKSEETTTPYPTEEEATECGENCSFEDDKDLQLPSGFNCNFDFLEEPCGWMYDHAKWLRTTWASSSSPNDRTFPDDRNFLRLQSDSQREGQYARLISPPVHLPRSPVCMEFQYQATGGRGVALQVVREASQESKLLWVIREDQGGEWKHGRIILPSYDMEYQIVFEGVIGKGRSGEIAIDDIRISTDVPLENCMEPISAFAGENFKVDIPEIHEREGYEDEIDDEYEVDWSNSSSATSGSGAPSTDKEKSWLYTLDPILITIIAMSSLGVLLGATCAGLLLYCTCSYSGLSSRSCTTLENYNFELYDGLKHKVKMNHQKCCSEA
# B2: Blon2355mut (Bifidobacterium longum) (protein)
# chain: MVQEPTLEWHVIPEPTNVEPLVGTCSLPLSGTVVEQRGADDAEAVFARQLVDDIKRVCGGRWQVASGEVQREVTLRTSPSLDDWSYVLEVSPDGVVITGSGFEGVRDGVQTLRQIIRQIGLTIPCMVIRDRPAFSTRGYYLDVTRGRVPSMAWLKSWVDRLCFYKYNQFQLYIEHTFQFNGLSEVWRGADPLTSSDILELDSYCAARGIELVPSVSTFGHHYTALRTRQLRDLGEFPEDADRPFSLIERMTHHTLNITDERSYEFSTSLIDELMPLFRSRKFNICANETFDLGKGRSKQESAKRGVGAMYADFVERLCRHVDDRGHDVMVWADVALEHPEIIDTLPKNITWLNWQYEPNVDDGTTAALADAGATQMVCPAVWCWNALIPRIDDAWNNITRMARHGRAHDVSGMLVTDWGDFGHVNDPRMSVPGMIFGAQQSWNPDAELSEVDMLSRISTIEYGDHTGSVVGALRGASAKGGFSWSDLVTYLELDDGRGGCNTEIVRVMGCLEAYRNDLPQSGQARLADARVSMLRTLRDSILAGRELNGKLDDAAKDITQLLRVAGDPSSAAVWSLAIDGQRLLNRVGLALLAAHGVVRQDEAGIDAAKLADELECWTEQYSRLWHEVSRQSELARIQHVVWRAADVLRSI
# What was measured:
# Test in all cases: glycan array binding signal (z-score within array); higher = stronger binding
# Settings in all cases: glycan notation: IUPAC condensed, linker removed
# [1] = molecular target: Fuc(a1-2)Gal(b1-3)GalNAc(b1-3)Gal
# Method in brief: (§1)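 Glycan array data came from 3228 arrays in the Consortium for Functional Glycomics database, and only arrays with an available protein sequence were kept. Glycan names were put into IUPAC-condensed notation, and columns mapping to the same glycan were averaged. The binding signal is a within-array Z-score, averaged across arrays of one protein sequence run at different concentrations or buffers and across linkers. A negative Z-score can be read as non-binding.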
# [2] = molecular target: Fuc(a1-2)Gal(b1-4)GlcNAc(b1-2)Man(a1-3)[Fuc(a1-2)Gal(b1-4)GlcNAc(b1-2)Man(a1-6)]Man(b1-4)GlcNAc(b1-4)GlcNAc
# Method in brief: as §1
# [3] = molecular target: Fuc(a1-2)Gal(b1-4)[Fuc(a1-3)]GlcNAc
# Method in brief: as §1
# [4] = molecular target: Fuc(a1-2)[GalNAc(a1-3)]Gal(b1-3)GlcNAc(b1-2)Man(a1-3)[Fuc(a1-2)[GalNAc(a1-3)]Gal(b1-3)GlcNAc(b1-2)Man(a1-6)]Man(b1-4)GlcNAc(b1-4)GlcNAc
# Method in brief: as §1
# [5] = molecular target: Fuc(a1-2)[GalNAc(a1-3)]Gal(b1-4)Glc
# Method in brief: as §1
# [6] = molecular target: Fuc(a1-3)[Gal(b1-4)]Glc6S
# Method in brief: as §1
# [7] = molecular target: Fuc(a1-3)[Gal(b1-4)]GlcNAc(b1-4)Gal(b1-4)[Fuc(a1-3)]GlcNAc(b1-4)Gal(b1-4)[Fuc(a1-3)]GlcNAc
# Method in brief: as §1
# [8] = molecular target: Fuc(a1-3)[Gal3S(b1-4)]Glc6S
# Method in brief: as §1
# [9] = molecular target: Fuc(a1-3)[Gal3S(b1-4)]GlcNAc
# Method in brief: as §1
# [10] = molecular target: Gal(b1-3)GalNAc(a1-3)[Fuc(a1-2)]Gal(b1-4)Glc
# Method in brief: as §1
# [11] = molecular target: Gal(b1-3)[Fuc(a1-4)]GlcNAc
# Method in brief: as §1
# [12] = molecular target: Gal(b1-3)[Fuc(a1-4)]GlcNAc(b1-2)Man(a1-3)[Gal(b1-3)[Fuc(a1-4)]GlcNAc(b1-2)Man(a1-6)]Man(b1-4)GlcNAc(b1-4)GlcNAc
# Method in brief: as §1
# [13] = molecular target: Gal(b1-4)GlcNAc(b1-3)Gal(b1-3)GlcNAc
# Method in brief: as §1
# Gal3S4S(b1-4)GlcNAc = molecular target: Gal3S4S(b1-4)GlcNAc
# Method in brief: as §1
# GalNAc(b1-4)GlcNAc = molecular target: GalNAc(b1-4)GlcNAc
# Method in brief: as §1
# [14] = molecular target: GlcNAc(a1-4)Gal(b1-3)GlcNAc
# Method in brief: as §1
# [15] = molecular target: GlcNAc(a1-4)Gal(b1-4)GalNAc
# Method in brief: as §1
# [16] = molecular target: GlcNAc(a1-4)Gal(b1-4)GlcNAc(b1-3)Gal(b1-4)Glc
# Method in brief: as §1
# [17] = molecular target: GlcNAc(a1-4)Gal(b1-4)GlcNAc(b1-3)Gal(b1-4)[Fuc(a1-3)]GlcNAc(b1-3)Gal(b1-4)[Fuc(a1-3)]GlcNAc
# Method in brief: as §1
# GlcNAc(b1-4)GlcNAc = molecular target: GlcNAc(b1-4)GlcNAc
# Method in brief: as §1
# [18] = molecular target: Man(a1-2)Man(a1-2)Man(a1-6)[Man(a1-3)]Man
# Method in brief: as §1
# [19] = molecular target: Man(a1-2)Man(a1-3)[Man(a1-2)Man(a1-6)]Man
# Method in brief: as §1
# [20] = molecular target: Man(a1-2)Man(a1-3)[Man(a1-2)Man(a1-6)]Man(a1-6)[Man(a1-2)Man(a1-2)Man(a1-3)]Man
# Method in brief: as §1
# [21] = molecular target: Neu5Ac(a2-3)Gal(b1-4)GlcNAc(b1-2)Man(a1-3)[Neu5Ac(a2-6)Gal(b1-4)GlcNAc(b1-2)Man(a1-6)]Man(b1-4)GlcNAc(b1-4)GlcNAc
# Method in brief: as §1
# [22] = molecular target: Neu5Ac(a2-3)Gal(b1-4)GlcNAc(b1-6)[Neu5Ac(a2-3)Gal(b1-3)]GalNAc
# Method in brief: as §1
# [23] = molecular target: Neu5Ac(a2-3)Gal(b1-4)[Fuc(a1-3)]GlcNAc(b1-3)Gal
# Method in brief: as §1
# [24] = molecular target: Neu5Ac(a2-3)Gal(b1-4)[Fuc(a1-3)]GlcNAc(b1-3)Gal(b1-4)GlcNAc
# Method in brief: as §1
# [25] = molecular target: Neu5Ac(a2-3)GalNAc(b1-4)GlcNAc
# Method in brief: as §1
# [26] = molecular target: Neu5Ac(a2-3)[GalNAc(b1-4)]Gal(b1-4)Glc
# Method in brief: as §1
# Neu5Ac(a2-6)Gal(b1-4)Glc = molecular target: Neu5Ac(a2-6)Gal(b1-4)Glc
# Method in brief: as §1
# [27] = molecular target: GlcNAc(b1-2)Man(a1-3)[GlcNAc(b1-2)Man(a1-6)]Man(b1-4)GlcNAc(b1-4)GlcNAc
# Method in brief: as §1
# [28] = molecular target: GlcNAc(b1-3)Gal(b1-4)GlcNAc(b1-3)Gal(b1-4)GlcNAc(b1-3)Gal(b1-4)GlcNAc(b1-3)Gal(b1-4)GlcNAc(b1-2)Man(a1-3)[GlcNAc(b1-3)Gal(b1-4)GlcNAc(b1-3)Gal(b1-4)GlcNAc(b1-3)Gal(b1-4)GlcNAc(b1-3)Gal(b1-4)GlcNAc(b1-2)Man(a1-6)]Man(b1-4)GlcNAc(b1-4)[Fuc(a1-6)]GlcNAc
# Method in brief: as §1
# [29] = molecular target: GlcNAc(b1-3)Gal(b1-4)GlcNAc(b1-3)[GlcNAc(b1-3)Gal(b1-4)GlcNAc(b1-3)]GalNAc
# Method in brief: as §1
# [30] = molecular target: GlcNAc(b1-3)[GlcNAc(b1-6)]GalNAc
# Method in brief: as §1
# [31] = molecular target: Neu5Ac(a2-3)Gal(b1-3)[Fuc(a1-4)]GlcNAc(b1-3)Gal(b1-3)[Fuc(a1-4)]GlcNAc
# Method in brief: as §1
# [32] = molecular target: Neu5Ac(a2-3)Gal(b1-3)[Neu5Ac(a2-6)]GlcNAc(b1-3)[Fuc(a1-3)[Gal(b1-4)]GlcNAc(b1-6)]Gal(b1-4)Glc
# Method in brief: as §1
# Neu5Ac(a2-3)Gal(b1-4)Glc = molecular target: Neu5Ac(a2-3)Gal(b1-4)Glc
# Method in brief: as §1
# [33] = molecular target: Neu5Ac(a2-3)Gal(b1-4)[Fuc(a1-3)]GlcNAc(b1-2)Man
# Method in brief: as §1
# [34] = molecular target: Neu5Ac(a2-3)Gal(b1-4)[Fuc(a1-3)]GlcNAc(b1-6)[Neu5Ac(a2-3)Gal(b1-3)]GalNAc
# Method in brief: as §1
# [35] = molecular target: Neu5Ac(a2-6)Gal(b1-4)GlcNAc(b1-2)Man(a1-3)[Gal(b1-4)GlcNAc(b1-2)Man(a1-6)]Man(b1-4)GlcNAc(b1-4)GlcNAc
# Method in brief: as §1
# [36] = molecular target: Neu5Ac(a2-6)GalNAc(b1-4)GlcNAc6S
# Method in brief: as §1
# [37] = molecular target: Neu5Ac9Ac(a2-6)Gal(b1-4)GlcNAc
# Method in brief: as §1
binder,measurement,setting,value
B1,glycan array binding signal (z-score),[1],1.26
same,glycan array binding signal (z-score),[2],3.21
same,glycan array binding signal (z-score),[3],0.117
same,glycan array binding signal (z-score),[4],-0.324
same,glycan array binding signal (z-score),[5],-0.637
same,glycan array binding signal (z-score),[6],0.81
same,glycan array binding signal (z-score),[7],-0.508
same,glycan array binding signal (z-score),[8],6.67
same,glycan array binding signal (z-score),[9],0.282
same,glycan array binding signal (z-score),[10],-0.835
same,glycan array binding signal (z-score),[11],0.255
same,glycan array binding signal (z-score),[12],5.64
same,glycan array binding signal (z-score),[13],-0.249
same,glycan array binding signal (z-score),Gal3S4S(b1-4)GlcNAc,-0.032
same,glycan array binding signal (z-score),GalNAc(b1-4)GlcNAc,-0.284
same,glycan array binding signal (z-score),[14],1.66
same,glycan array binding signal (z-score),[15],6.59
same,glycan array binding signal (z-score),[16],1.04
same,glycan array binding signal (z-score),[17],10.4
same,glycan array binding signal (z-score),GlcNAc(b1-4)GlcNAc,-0.129
same,glycan array binding signal (z-score),[18],-0.323
same,glycan array binding signal (z-score),[19],-0.496
same,glycan array binding signal (z-score),[20],-0.552
same,glycan array binding signal (z-score),[21],-0.501
same,glycan array binding signal (z-score),[22],-0.664
same,glycan array binding signal (z-score),[23],-0.587
same,glycan array binding signal (z-score),[24],3.79
same,glycan array binding signal (z-score),[25],0.369
same,glycan array binding signal (z-score),[26],-0.339
same,glycan array binding signal (z-score),Neu5Ac(a2-6)Gal(b1-4)Glc,0.038
B2,glycan array binding signal (z-score),[27],-0.111
same,glycan array binding signal (z-score),[28],1.1
same,glycan array binding signal (z-score),[29],3.84
same,glycan array binding signal (z-score),[30],-0.847
same,glycan array binding signal (z-score),[31],-0.494
same,glycan array binding signal (z-score),[32],4.03
same,glycan array binding signal (z-score),Neu5Ac(a2-3)Gal(b1-4)Glc,3.29
same,glycan array binding signal (z-score),[33],1.4
same,glycan array binding signal (z-score),[34],1.6
same,glycan array binding signal (z-score),[35],-0.73
same,glycan array binding signal (z-score),[36],-0.126
same,glycan array binding signal (z-score),[37],3.4
